# Results taken from PubChem BioAssay (NCATS).
# Results filed as inconclusive are left out. Active and inactive are the calls of the source. Unless noted, the call rests on the fitted dose curve; in most records, active means well fitted curve in the direction sought with a large enough effect; inconclusive means small, poorly fitted or top-dose-only effect, or another doubt; inactive means no such curve, though single readings can be large; an effect the other way counts as inactive or inconclusive.
# Key:
# [1] = qHTS Assay for Identifying Gametocytocidal Compounds (AID 743244);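 further: on the % scale 0 is the no-effect control and ±100 the full control effect; actives lower the fluorescent signal which means gametocytes are killed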; conditions: P. falciparum 3D7 stage III-V gametocytes, alamarBlue, 72 h; max response: stronger effect = lower value
# Procedure, shortened: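 A resazurin-based viability read-out was applied to mature P. falciparum gametocytes: 72 h compound treatment, then 24 h dye incubation, with falling fluorescence signalling gametocytocidal effect.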
# [2] = qHTS profiling for inhibitors of Plasmodium falciparum (3D7) proliferation (AID 743322; call rule not given here;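 further: infected erythrocytes exposed to compound for 72 h before lysis; 100% = DMSO vehicle wells and 0% = 0.29 µM artemisinin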); conditions: P. falciparum 3D7 proliferation; at 28.7 µM (top of the series)
# Procedure, shortened: (§1)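 Erythrocytes infected with P. falciparum (0.3% parasitemia, 2.5% hematocrit) incubated with compounds 72 h at 37 C, 5% CO2. Lysis with saponin/Triton buffer containing SYBR Green I, overnight at room temperature in the dark; DNA fluorescence (485/535 nm) normalised to 0.29 uM artemisinin and DMSO.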
# [3] = qHTS profiling for inhibitors of Plasmodium falciparum (DD2) proliferation (AID 743323; call rule not given here); conditions: lower = more inhibition; at 28.7 µM (top of the series)
# Procedure, shortened: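 1536-well qHTS; infected RBCs 0.3% parasitemia/2.5% Hct final; cpd 72 h 37 C 5% CO2; lysis buffer + SYBR Green I, o/n RT dark; FI 485/535; norm. to 0.29 uM artemisinin and DMSO, plate-stack corrected.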
# [4] = qHTS profiling of the MIPE4 collection as inhibitors of Plasmodium falciparum (3D7) proliferation (AID 743344; call rule not given here;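 further: scaled between DMSO vehicle wells and 0.29 µM artemisinin as full inhibition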); conditions: P. falciparum 3D7 in erythrocytes, SYBR Green DNA fluorescence, 72 h; at 9.64 µM (top of the series) unless noted
# Procedure, shortened: as §1
# [5] = qHTS profiling of the MIPE4 collection as inhibitors of Plasmodium falciparum (DD2) proliferation (AID 743345; call rule not given here); conditions: P. falciparum Dd2 in erythrocytes, SYBR Green DNA, 72 h; at 9.64 µM (top of the series) unless noted
# Procedure, shortened: as §1
# [6] = qHTS profiling of the MIPE4 collection as inhibitors of Plasmodium falciparum (DD2) proliferation (Rep 2) (AID 743346; call rule not given here); conditions: P. falciparum Dd2 in erythrocytes, SYBR Green DNA, 72 h; at 9.64 µM (top of the series) unless noted
# Procedure, shortened: as §1
# [7] = qHTS profiling of the MIPE4 collection as inhibitors of Plasmodium falciparum (HB3) proliferation (AID 743347; call rule not given here;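 further: plate controls were DMSO vehicle wells for no effect and artemisinin wells for full effect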); conditions: P. falciparum HB3 in erythrocytes, SYBR Green DNA, 72 h; at 9.64 µM (top of the series) unless noted
# Procedure, shortened: as §1
# [8] = qHTS profiling for inhibitors of Plasmodium falciparum (HB3) proliferation (AID 743324); conditions: Plasmodium falciparum HB3 blood-stage proliferation; at 28.7 µM (top of the series);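 further: 100% = DMSO vehicle wells and 0% = artemisinin-treated control wells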
# Procedure, shortened: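 P. falciparum HB3 grown in erythrocytes (0.3% parasitemia, 2.5% hematocrit final) with compound for 72 h at 37 C, 5% CO2. Parasite DNA detected by SYBR Green after saponin/triton lysis overnight; normalized to 0.29 uM artemisinin and DMSO.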
smiles,measurement,setting,value
NS(=O)(=O)c1cc(C2(O)NC(=O)c3ccccc32)ccc1Cl (stereo unspecified),max response,[1],0.268% (inactive)
CCCCCOC(=O)Nc1nc(=O)n([C@@H]2O[C@H](C)[C@@H](O)[C@H]2O)cc1F,max response,[1],5.02% (inactive)
O=C(NCCCN1CCOCC1)c1ccc(Cl)cc1,max response,[1],-7.89% (inactive)
C[C@]1(Cn2ccnn2)[C@H](C(=O)O)N2C(=O)C[C@H]2S1(=O)=O,max response,[1],9.4% (inactive)
CC(C)(C)NCC(O)COc1cccc2c1CCC(=O)N2 (stereo unspecified),max response,[1],15.2% (inactive)
CC(C)CCOC(=O)c1ccc(N(C)C)cc1,max response,[1],-13.7% (inactive)
O=C(/C=C/c1ccc(O)c(O)c1)O[C@@H]1C[C@@](OC(=O)/C=C/c2ccc(O)c(O)c2)(C(=O)O)C[C@@H](O)[C@@H]1O,max response,[1],3.41% (inactive)
O=C(NCC(O)CO)c1c(I)c(C(=O)NCC(O)CO)c(I)c(N(CCO)C(=O)CO)c1I (stereo unspecified),max response,[1],8.95% (inactive)
CC(=O)N1C[C@H](O)C[C@H]1C(=O)O,max response,[1],11.8% (inactive)
Cc1c(NC(=O)c2cccnc2)c(=O)n(-c2ccccc2)n1C,max response,[1],-5.32% (inactive)
NS(=O)(=O)c1cc(-c2nn[nH]n2)c(NCc2cccs2)cc1Cl,max response,[1],54.3% (inactive)
O=C1CC[C@@H](C(=O)O)N1,max response,[1],-5.19% (inactive)
O=c1[nH]c2cc(C(F)(F)F)c(N3CCOCC3)cc2n(CP(=O)(O)O)c1=O,max response,[1],2.6% (inactive)
CC(=O)NCc1c(I)c(NC(C)=O)c(I)c(C(=O)O)c1I,max response,[1],12.1% (inactive)
C=CCSCC1Nc2cc(Cl)c(S(N)(=O)=O)cc2S(=O)(=O)N1 (stereo unspecified),max response,[1],15.7% (inactive)
Cc1cccc(C)c1NC(=O)CC12CCCN1CCC2,max response,[1],0.37% (inactive)
OCCN1C[C@H](O)[C@@H](O)[C@H](O)[C@H]1CO,max response,[1],4.21% (inactive)
CO[C@@]1(NC(=O)C(C(=O)O)c2ccc(O)cc2)C(=O)N2C(C(=O)O)=C(CSc3nnnn3C)CO[C@@H]21 (stereo partly specified),max response,[1],2.23% (inactive)
CC(=O)Nc1ccc(OCCOCCOc2ccc(NC(C)=O)cc2)cc1,max response,[1],1.8% (inactive)
CCCNC(C)(C)COC(=O)c1ccccc1,max response,[1],5.84% (inactive)
C/C=C/C(=O)N(CC)c1ccccc1C,max response,[1],21.1% (inactive)
Cc1c(Cn2ccnc2)c2ccccc2n1CCC(=O)O,max response,[1],-9.07% (inactive)
COCC(=O)Nc1c(I)c(C(=O)NCC(O)CO)c(I)c(C(=O)N(C)CC(O)CO)c1I (stereo unspecified),max response,[1],10.5% (inactive)
CN[C@@H]1[C@@H](O)[C@@H](O[C@@H]2[C@H](O)[C@H](O[C@H]3OC(CN)=CC[C@H]3N)[C@@H](N)C[C@H]2N)OCC1(C)O (stereo partly specified),max response,[1],-9.46% (inactive)
NC(=O)NC1NC(=O)NC1=O (stereo unspecified),max response,[1],-4.09% (inactive)
CN/C(=C\[N+](=O)[O-])NCCSCc1csc(CN(C)C)n1,max response,[1],18.9% (inactive)
O=c1[nH]cnc2nc[nH]c12,max response,[1],-7.32% (inactive)
CC(N)CCCC(C)(C)O (stereo unspecified),max response,[1],-9.78% (inactive)
CCN1CC(CCN2CCOCC2)C(c2ccccc2)(c2ccccc2)C1=O (stereo unspecified),max response,[1],3.23% (inactive)
CN1C(=O)CC(c2ccccc2)C1=O (stereo unspecified),max response,[1],-11.3% (inactive)
CCOc1ccc(C(=O)OCCN(CC)CC)cc1,max response,[1],4.91% (inactive)
CN1CC(=O)NC1=N,max response,[1],-8.6% (inactive)
COc1cc(O)cc(O)c1,max response,[1],-9.75% (inactive)
CCCCCCCCCCOc1cc2c(=O)c(C(=O)OCC)c[nH]c2cc1OCC,remaining parasite growth % (stronger effect = lower value),[2],0.552%
same,"activity, percent of control",[3],2.1%
same,"parasite growth, % of DMSO control",[4],7.74% [at 28.5 µM]
same,"parasite growth remaining, % of DMSO control (lower = more inhibition)",[5],7.98% [at 28.5 µM]
same,"parasite growth, % of control (lower = inhibition)",[6],14.5% [at 28.5 µM]
same,"growth, % of control",[7],3.33% [at 28.5 µM]
CCOc1ccccc1O[C@H](c1ccccc1)[C@H]1CNCCO1,remaining parasite growth % (stronger effect = lower value),[2],89.6%
same,"activity, percent of control",[3],63.9%
same,"remaining proliferation (% of control), lower = more inhibition",[8],47.7%
COc1ccc(NS(=O)(=O)c2ccc(N)cc2)nn1,"parasite growth, % of DMSO control",[4],103%
same,"parasite growth remaining, % of DMSO control (lower = more inhibition)",[5],101%
same,"parasite growth, % of control (lower = inhibition)",[6],141%
same,"growth, % of control",[7],62.1%
